# Screening data: PubChem BioAssay, National Center for Advancing Translational Sciences (NCATS)
# FBPA coupling cs – inhibits coupling enzyme system, counter-screen for aldolase hits; coupling enzyme system counterscreen, AmpLite Red fluorescence; activity change, negative = inhibition, % at 58.2 µM, hits read low; actives 0.67% (n = 290,000); AID 2472; in the data active = activity change below about -30%
#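 Coupling enzymes only (glyceraldehyde-3-phosphate) + compound, at 57.5 uM final, 10 min RT; add substrate/coupling/AmpLite Red mix, 20 min RT; fluorescence ex 525/em 598 nm. Actives flag coupling-system interference.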
# Tau FP inhib – tau fibrillization inhibition (FP); K18 P301L tau heparin fibrillization, Alexa594 FP, 6 h; Potency, µM (series often up to 57.7 µM), for the others: at the top dose activity, negative = inhibition, most hits filed as inhibitors; actives 0.39% (n = 280,000); AID 1468; note: potency is the fitted concentration of half-maximal effect; nearly all actives have a fitted effect of over 55% in size
# Target sequence (P10636 561-689 P618L limits assumed): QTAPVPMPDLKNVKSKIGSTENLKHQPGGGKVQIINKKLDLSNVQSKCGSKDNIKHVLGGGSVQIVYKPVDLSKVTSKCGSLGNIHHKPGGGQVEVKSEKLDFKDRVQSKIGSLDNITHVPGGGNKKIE
#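 Human K18 P301L fragment (15 uM unlabeled plus 0.24 uM Alexa 594-labeled) in 100 mM sodium acetate pH 7 with compound, aggregation induced by 20 uM heparin for 6 hr at 37 C. ThT (30 uM) added for 1 hr, then Alexa 594 FP read.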
# USP1 inh – inhibitors of human USP1/UAF1 deubiquitinase; O94782; recombinant USP1/UAF1, Ub-Rhodamine cleavage fluorescence; Potency, µM (doses to about 57.1 µM), without a hit: at the highest dose activity change, negative = inhibition, actives largely listed as inhibitors; actives 0.23% (n = 390,000); note: potency is the fitted concentration of half-maximal effect; nearly all actives have a fitted effect of over 60% in size
#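 USP1/UAF1 complex (1 nM) preincubated 15 min at room temperature with compound, then Ub-Rho substrate (150 nM final) added. Kinetic fluorescence at 480/540 nm over 6 reads at 60 s intervals; 50 mM HEPES pH 7.8, 0.5 mM EDTA, 0.1 mg/ml BSA, 1 mM TCEP, 0.01% Tween-20.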
# Tau fibril ThT – inhibitors of human tau fibril formation, thioflavin T binding | Potency, µM (series often up to 57.4 µM), for the others: top-dose activity, negative = inhibition, hits mostly inhibitors | P10636 | actives 2.1% (n = 270,000) | recombinant tau K18 P301L, heparin-induced fibrillization, ThT fluorescence; note: potency is the fitted concentration of half-maximal effect; nearly all actives have a fitted effect of over 55% in size
#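 Recombinant human tau K18 fragment […] carrying P301L, 15 uM unlabeled plus 0.24 uM Alexa 594-labeled, was fibrillized with 20 uM heparin in 100 mM sodium acetate pH 7 for 6 hr at 37 C; 30 uM ThT fluorescence read after 1 hr.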
# Tau fluor cs – counter-screen for tau fibril formation inhibitors | tau K18 P301L Alexa594 fluorescence, heparin fibrillization | Potency, µM (highest dose often 57.7 µM), without a hit: at the top dose activity change, negative = decrease | actives 0.93% (n = 280,000); note: potency is the fitted concentration of half-maximal effect; nearly all actives have a fitted effect of over 55% in size
#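 Human tau K18 P301L (15 uM unlabeled, 0.24 uM Alexa 594-labeled) in 100 mM sodium acetate pH 7 with 20 uM heparin, 6 hr at 37 C. ThT 30 uM added, 1 hr ambient; Alexa 594 FP and total fluorescence read at 555/632 nm.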
# * marks the source's active call; other numbers are inactive results; ? = inconclusive; . = not tested or not shown; [ ] = dose if it differs, or a comment. Compounds with a hit are over-represented: about 2.3% of the library has one in this group of screens. Unless noted, calls come from the whole dose curve; as a rule, active = well fitted curve in the direction sought with a large enough effect; inconclusive = small, poorly fitted or top-dose-only effect, or another doubt; inactive = no such curve, though single readings can be large; an effect the other way counts as inactive or inconclusive. % is set by controls: 0 for no effect and ±100 for the full control effect.
SMILES,FBPA coupling cs,Tau FP inhib,USP1 inh,Tau fibril ThT,Tau fluor cs
COC(=O)c1ccc(C(/C=C/[C@@H](C)C(=O)N[C@H](C)CO)NC(=O)OCc2ccccc2)cc1 (some centres not stated),1,3%,.,-5%,-6%
CN(C)c1ccc(C(CNC(=O)c2ccc(C#N)cc2)c2c[nH]c3ccccc23)cc1 (configuration not stated),-4,?,-7%,?,14µM*[quencher]
COCCN=c1scc(-c2cccs2)n1/N=C/c1ccc(O)c(O)c1O,-33*,6%,-11%,5%,2%
COc1ccccc1C(=O)NN1C(=O)/C(=C/c2cccn2C)SC1=S,-4,-16%,.,?,?
Cc1ccc(-n2nc(C)c3c2OC(N)=C(C#N)C3c2ccoc2)cc1 (configuration not stated),-13,?,-17%,13µM*,?
N#CC(C#N)=NNc1ccc(S(=O)(=O)N2CCCCC2)cc1,18,8%,-22%,16µM*,?
COc1ccnc(CSC(N)=Nc2ccc(F)cc2)c1,-1,?,-7%,28µM*,-24%
COc1ccc(NC(=O)Nc2cc3oc4ccccc4c3cc2OC)cc1,1,?,-2%,?,8.9µM*[quencher]
COc1ccc(/C=N/Nc2nnc(C)n2N)cc1OC(C)=O,-7,.,-17%,.,.
N#Cc1c(-c2ccccc2)nc(SCC(=O)N2c3ccccc3Sc3ccccc32)[nH]c1=O,13,?,32µM*,?,-21%
CC(=O)Nc1ccc(NC(=O)c2ccc3c(c2)N(Cc2cccc(Cl)c2)C(=O)c2ccccc2S3(=O)=O)cc1,.,16µM*,-31%,-11%,?
N#CC1=C(N)C(C#N)(C#N)C(c2cccnc2)C2CCCC=C12 (configuration not stated),-36*,?,.,?,-7%
C=CCOC(=O)N[C@@H](c1ccccc1)[C@@H](C)[N+](=O)[O-],2,4%,.,2%,-3%
COc1ccc(/C=C/C(=O)c2ccc3ccccc3c2O)cc1CN1CCOCC1,-3,-15%,-19%,16µM*,-23%
CCOc1ccc(NC(=O)c2ccc(-c3cccc(Cl)c3C)o2)cc1,.,-10%,?,?,?
CCOc1ccc(NS(=O)(=O)c2ccc3[nH]c4c(c3c2)CCCCC4)cc1,.,10%,-3%,-6%,14µM*[quencher]
COc1ccc(OC)c(NC(=O)N2CCC(CN3CCCCC3)CC2)c1,.,-3%,10%,-5%,-10%
CCN(Cc1ccccc1)C(=O)c1nc(-c2cccc(F)c2)n2c1CCCCC2,.,3%,9%,-8%,-3%
CC1CCN(S(=O)(=O)c2ccc3nc(Nc4cccc(C(F)(F)F)c4)ccc3c2)CC1,.,28µM*,-15%,?,?
COc1ccc(NC(=O)c2ccc(NC(=O)c3ccco3)cc2)c(OC)c1,1,.,-8%,.,.
Cc1cc(C)nc(SCC(=O)c2ccc(O)c(O)c2)n1,-6,.,16%,.,.
COc1ccccc1N1CCN(S(=O)(=O)c2ccc3c(c2)CCCN3C(C)=O)CC1,.,-12%,2%,1%,-11%
COc1ccccc1Cn1c(SCC(=O)C(C)(C)C)nc2ccccc2c1=O,.,?,-27%,10%,-18%
Cc1ccc(NC(=O)C2CCCN2S(=O)(=O)c2ccc3nc(-c4ccccc4)[nH]c3c2)cc1F (configuration not stated),.,?,-2%,-11%,28µM*[quencher]
COc1ccccc1CNC(=O)COc1cc(=O)n(C)c2ccccc12,.,0%,-27%,-7%,-6%
SMILES,FBPA coupling cs,Tau FP inhib,USP1 inh,Tau fibril ThT,Tau fluor cs
CCCCNC(=O)c1ccc2nc(-c3ccco3)c(-c3ccco3)nc2c1,-39*,?,-19%,16µM*,?
COc1ccc(-c2nn(C)c3sc(C(=O)NCc4ccco4)cc23)cc1OC,0,7%,-14%,13%,9%
O=C(Cc1ccccc1)c1ccc(O)cc1O,.,.,-19%,.,.
N#Cc1cc2c(N)c(C(=O)Nc3ccccc3)sc2nc1N,3,16%,.,7.9µM*,?
COc1cc2ccc(=O)oc2c(CC=C(C)C)c1OC,6,-11%,-19%,-5%,-9%
Cc1ccc2nc3cc([N+](=O)[O-])cc([N+](=O)[O-])c3cc2c1,-6,?,-29%,3.2µM*,?
CC(=O)N(c1ccc2oc(=O)sc2c1)S(=O)(=O)c1ccccc1,3,-11%,-2%,?,-16%
CCC(C=C[C@@H]1OC(=O)C=C[C@H]1C)=C[C@H](C)CC=CC(C)=C[C@@H](C)C(=O)[C@@H](C)[C@H](O)[C@@H](C)CC(C)=CC(=O)O,-59*,5%[2.34 µM],.,3%[2.31 µM],-2%[2.34 µM]
COc1ccc(-c2[nH]c(-c3ccc4c(c3)OCO4)nc2-c2ccccc2)cc1,-5,9%,?,?,14µM*[quencher]
CCOC(=O)c1c(C)[nH]c(N=Nc2ccccc2C)c1C,-4,5%,?,5µM*,?
CCOC(=O)c1scc(-c2ccccc2)c1S(=O)(=O)N1CCN(c2ccc(Cl)cc2)CC1,.,4%,?,2%,-13%
CCOc1ccc(OCC)c(NC(=O)c2cnc3c(-c4ccccc4)c(C)nn3c2C)c1,.,5%,-2%,?,-20%
CCOCCCn1c(=N)c(C(N)=S)cc2c(=O)n3cccc(C)c3nc21,-45*,-7%,-16%,-14%,2%
Cc1ccc(N=C2NC(=O)/C(=C/C=C/c3ccco3)S2)cc1,-1,?,-18%,6.3µM*,?
O=C1S/C(=C\c2ccc(O)c([N+](=O)[O-])c2)C(=O)N1c1ccccc1Cl,1,-5%,-19%,6.3µM*,?
Cc1ccc(Nc2nc(N/N=C/c3c[nH]c4ccccc34)nc(N3CCOCC3)n2)cc1,-2,-7%,-6%,?,?
CC(C)(C)c1ccc(NC(=O)COC(=O)c2ccc(NS(=O)(=O)c3ccc(F)c(F)c3)cc2)cc1,-1,28µM*,-8%,3%,?
Cc1ccccc1Cn1c2ccccc2c2cnn(CC(=O)NCC(C)c3ccccc3)c(=O)c21 (configuration not stated),.,-11%,-14%,0%,1%
CSc1ccc(CCNC(=O)c2cc3cc(S(=O)(=O)N4CCCCC4)ccc3n2C)cc1,.,2%,?,0%,-14%
CCSc1nnc(NC(=O)c2ccc(Br)s2)s1,-27,2%,1%,-11%,-1%
O=c1cc(-c2ccc([N+](=O)[O-])cc2)nc2cc(-c3ccc(Cl)cc3)[nH]n12,1,-1%,.,2.2µM*,?
Cc1c(NS(=O)(=O)c2cccs2)cccc1-c1nc2cccnc2s1,7,-5%,-15%,-13%,?
Cc1cccc(OCC(=O)Nc2ccc(N3CCCC3)cc2)c1C,-3,10%,-18%,14µM*,?
